CBX7 inh: CBX7 chromodomain binding inhibitors, primary screen, biochemical, AlphaScreen; Chromobox protein homolog 7 (Homo sapiens), O95931; AlphaScreen His6-CBX7 / biotin-H3K27me3 peptide binding; hits give low values; normalised signal (fraction of DMSO) (no concentration beside the values); 66,000 tested, 1.1% active; in the data active means normalised signal below about 0.5
Target sequence (O95931 whole entry, looked up): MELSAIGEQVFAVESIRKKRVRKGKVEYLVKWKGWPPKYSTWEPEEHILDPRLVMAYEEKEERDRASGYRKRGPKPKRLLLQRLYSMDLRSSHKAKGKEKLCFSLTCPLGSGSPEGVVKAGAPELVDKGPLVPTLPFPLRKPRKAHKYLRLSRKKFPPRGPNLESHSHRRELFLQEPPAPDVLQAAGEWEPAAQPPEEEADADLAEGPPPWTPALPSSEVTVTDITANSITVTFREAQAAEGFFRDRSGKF
The depositor's hits bear a star. This excerpt belongs to a sample that is enriched for hits.

SMILES	CBX7 inh
COCCCNC(=O)CCN1C(=O)C(C)Oc2ccc(C)cc21 (configuration not stated)	0.97
COc1cc(C(=O)Nc2nc(-c3ccccn3)cs2)cc(OC)c1OC	0*
COc1ccccc1N1CCN(c2nnc(C)c3ccccc23)CC1	1.2
COc1cc(OC)c(NC2c3ccccc3C(=O)N2Cc2ccccc2)cc1Cl (configuration not stated)	0.7
O=C(Cc1n[nH]c(=O)c2ccccc12)Nc1ccccn1	1.1
CCOc1ccc(-n2c(-c3ccccc3F)nc3c(cnn3-c3ccccc3)c2=O)cc1	0.54
CCCCN(CC)S(=O)(=O)c1ccc(C(=O)Nc2ccccc2-c2nc3ccccc3s2)cc1	1.1
CCOC(=O)c1cc(-c2ccc(OC)cc2)n(CCC(=O)Nc2ccc(CC)cc2)c1C	0.94
Cc1ccc2nc(-c3ccncc3)c(NC3CCCC3)n2c1	1.1
CN(CC(=O)Nc1ccc(F)c(Cl)c1)S(=O)(=O)c1cccc2cccnc12	0.98
Cc1ccc(Nc2c(-c3ccc(C)cc3)nc3ccccn23)cc1	1.3
Clc1ccc(-c2nc(-c3ccccc3)c(-c3ccccc3)[nH]2)cc1Cl	0.92
Cc1ccc(C)c(-c2csc(Nc3ccc(F)cc3)n2)c1	0.94
CCOC(=O)c1cnc2c(C)cccc2c1Nc1ccc(N(C)C)cc1	0.25*
Cc1cccc(-c2noc(-c3cc(-c4ccccc4)nc4ccccc34)n2)c1	1.3
NC(=O)C1CCCN(c2nc(-c3ccccc3)cs2)C1 (configuration not stated)	1.1
COc1cccc(-c2nc(SCC(=O)NC3CCCC3)c(-c3ccc(C)cc3)[nH]2)c1	0.92
CCOC(=O)c1cnc2c(C)cc(C)cc2c1Nc1cc(C(=O)O)ccc1C	1.1
CCc1cc(-c2[nH]ncc2-c2ccc(F)cc2)c(O)cc1OC	0.91
CCOC(=O)c1cnc2c(OC)cccc2c1N1CCN(c2ccccc2F)CC1	0.43*
CCc1ccccc1NC(=O)CN(C)S(=O)(=O)c1ccc2nc(C)sc2c1	1.4
COc1cccc(Nc2nc(-c3ccc(OC)c(Br)c3)cs2)c1	0.7
N#Cc1nc(COc2ccccc2)oc1N1CCCCCC1	0.46*
COC(=O)c1c[nH]n2c(NC3CCCCC3)c(-c3cccc(Br)c3)nc12	0.52
COc1ccc(S(=O)(=O)Nc2cccc(C)c2C)c2cccnc12	1
SMILES	CBX7 inh
COCc1nnc(NC(=O)c2ccc(S(=O)(=O)N3CC(C)CC(C)C3)cc2)o1 (configuration not stated)	0.82
COc1ccc(Cn2c(-c3ccc(C)cc3)cc3c2CC(C)(C)CC3=O)cc1	0.8
Cc1nnc(NC(=O)c2ccc(S(=O)(=O)N3CCCCC3)cc2)o1	0.021*
CCOC(=O)C(C)Sc1nnc(Cc2cc(=O)[nH]c(=O)[nH]2)n1-c1cccc(C)c1 (configuration not stated)	1.2
O=C(CCCN1C(=O)c2ccccc2C1=O)Nc1c2c(nc3c1CCC3)CCC2	1.1
O=C(CSc1nccn1-c1ccccc1)Nc1ccc(Cl)c(Cl)c1	0.62
Cc1cccc(C)c1NC(=O)C1CCN(S(=O)(=O)c2ccc(F)cc2)CC1	1.1
CC1CCN(CCCNC(=O)c2cn(C)c3ccc(S(=O)(=O)N4CCOCC4)cc3c2=O)CC1	1.1
Cc1cc(OCc2nc(-c3ccc(Br)cc3)no2)ccc1Cl	0.93
COc1cccc(C(=O)Nc2ccc(Cl)c(-c3nc4ccccc4o3)c2)c1	0.94
O=C(CSc1nnc(Cc2cc(=O)[nH]c(=O)[nH]2)n1-c1ccc(F)cc1)Nc1ccc(F)cc1	1
O=C(Nc1nc(-c2ccccn2)cs1)c1ccc(N2C(=O)CCC2=O)cc1	0.071*
COCc1nnc(NC(=O)c2ccc(S(=O)(=O)N3CCCCCC3)cc2)o1	0.066*
O=C(Nc1ccccc1-c1nc2ccccc2s1)c1c(F)cccc1F	1.2
Cc1c(C)n(CC(O)CNCCO)c2ccccc12 (configuration not stated)	0.92
Cc1ccc(NC2c3ccccc3C(=O)N2c2ccccc2C)c(C)c1 (configuration not stated)	0.88
COc1cccc(OCC(O)CN2CCC(C)CC2)c1 (configuration not stated)	0.98
CC(NS(=O)(=O)c1ccc(F)cc1)C(c1cccs1)N1CCN(c2ccccc2)CC1 (configuration not stated)	0.86
CCc1cccc(C)c1Nc1c(-c2ccc(Cl)cc2)nc2nc(C)cc(C)n12	1
CCCC1CCC(c2ccc(-c3noc(-c4ccc(O)c(F)c4)n3)cc2)CC1 (configuration not stated)	0.49*
Cc1nc2ccccc2n1CC(O)COc1ccc(I)cc1 (configuration not stated)	0.98
COc1cc2c(cc1OC)C1C(C(=O)NCCCN3CCOCC3)c3ccccc3C(=O)N1CC2 (configuration not stated)	1
Cc1cccc(NC(=O)c2c(-c3ccccc3Cl)noc2C)c1	1.2
Cc1ccccc1OCc1nc(C#N)c(N2CCCCC2)o1	0.71
CCc1cc(-c2n[nH]c(C)c2Oc2ccccc2)c(O)cc1O	0.41*
SMILES	CBX7 inh
CCCCCCn1c(=N)n(CC(O)COc2ccc(OC)cc2)c2ccccc21 (configuration not stated)	0.9
Cc1ccccc1CN1C(=O)CSc2ccc(C(=O)NCCC(C)C)cc21	1.2
Cc1ccc(Nc2nc(-c3ccccc3)cs2)cc1Cl	0.72
CCCCNC(=O)CCCNC(=O)Cn1cnc2sc(C)c(C)c2c1=O	0.95
Cc1ccc2nc(-c3ccccn3)c(Nc3ccc4c(c3)OCCO4)n2c1	0.001*
O=C1c2ccccc2C(Nc2cccc(C(F)(F)F)c2)N1c1ccccn1 (configuration not stated)	1
O=C(Nc1nc(-c2ccccn2)cs1)c1ccc(S(=O)(=O)N2CCOCC2)cc1	0*
CC(NC(=O)c1ccc2c(c1)N(Cc1ccc(F)cc1Cl)C(=O)CS2)c1ccccc1 (configuration not stated)	1
Fc1ccc(Nc2c(-c3ccc(Cl)cc3)nc3ncccn23)cc1	1.2
Cc1[nH]c2ccccc2c(=O)c1CN1CCC(C)CC1	1.1
COCCN(CCOC)S(=O)(=O)c1ccc(C(=O)Nc2nc(-c3ccncc3)cs2)cc1	1
CCOC(=O)c1cnc2c(OC)cccc2c1N1CCN(c2ccccc2)CC1	0.56
CCCN1Cc2cccc(C(=O)Nc3cccc(-c4nc5ccccc5[nH]4)c3)c2C1=O	1
Cc1ccc(OCc2nc(C#N)c(N3CCC(C)CC3)o2)cc1	0.52
COc1ccc(-n2nc3c(c2NC(=O)Cc2ccc(F)cc2)CSC3)cc1	1
COc1ccc(OCC(O)CN2CCCCC2)cc1 (configuration not stated)	1
CCc1ccc(NC(=O)c2cccc3c2C(=O)N(c2ccc(OC)cc2)C3)cc1	0.73
Cc1cccc(C)c1Nc1c(-c2ccccn2)nc2c(C)cccn12	0.87
COc1ccc(NC2c3ccccc3C(=O)N2Cc2ccccc2Cl)cc1OC (configuration not stated)	0.8
O=C1Nc2ccccc2Oc2cc([N+](=O)[O-])cc(OCCO)c21	0.93
Cc1ccccc1Cc1c(C)nc2nc(SCC(=O)NCc3ccccc3Cl)nn2c1C	1.1
CCN(CCNC(=O)c1cc(Nc2ccc(OC)c(OC)c2)nc2ccccc12)c1ccccc1	0.65
Nc1ccc2oc(-c3cccc(F)c3)nc2c1	1.1

Screens as filed in PubChem BioAssay.
